A word on the AC50: it is the concentration at which the activity in the assay is half-maximal.

Values joined by “and” are separate entries in the source; they are usually repeats but may differ in a detail not shown here. Equal values may be shown once. Where a structure was tested more than once in an assay, its records may differ in their call. Active and inactive are the calls of the source. The calls were made as follows: active = hit-call score of the fitted dose curve at least 0.9, where 1 is the maximum; inactive = score below 0.9.

The target in the experiment is Hypoxia-inducible factor 1-alpha (Homo sapiens) (UniProt Q16665). As to the kind of experiment: ATG_HIF1a_CIS: Attagene CIS-FACTORIAL HepG2 Assay for human Hypoxia Inducible Factor 1 (HIF1A) (AID 2282951). The note with it: HepG2 Attagene cis-factorial HIF1a reporter transcription; actives raise or lower the signal. The procedure: ATG_CIS is a cell-based, multiplexed-readout assay that uses HepG2, a human liver cell line, with measurements taken at 24 hours after chemical dosing in a 24-well plate.ATG_HIF1a_CIS is one of 52 assay component(s) measured or calculated from the ATG_CIS assay. It is designed to make measurements of mRNA induction, a form of inducible reporter, as detected with fluorescence intensity signals by Reverse transcription polymerase chain reaction (RT-PCR) and Capillary electrophoresis technology.Data from the assay component ATG_HIF1a_CIS was analyzed into 1 assay endpoint. This assay endpoint, ATG_HIF1a_CIS, was analyzed with bidirectional fitting relative to DMSO as the negative control and baseline of activity. Using a type of inducible reporter, measures of mRNA for gain or loss-of-signal activity can be used to understand the reporter gene at the transcription factor-level as they relate to the gene HIF1A. Furthermore, this assay endpoint can be referred to as a primary readout, because this assay has produced multiple assay endpoints where this one serves a reporter gene function. To generalize the intended target to other relatable targets, this assay endpoint is annotated to the dna binding intended target family, where the subfamily is basic helix-loop-helix protein.
Sequence of Hypoxia-inducible factor 1-alpha (Homo sapiens) (Q16665 whole entry, looked up): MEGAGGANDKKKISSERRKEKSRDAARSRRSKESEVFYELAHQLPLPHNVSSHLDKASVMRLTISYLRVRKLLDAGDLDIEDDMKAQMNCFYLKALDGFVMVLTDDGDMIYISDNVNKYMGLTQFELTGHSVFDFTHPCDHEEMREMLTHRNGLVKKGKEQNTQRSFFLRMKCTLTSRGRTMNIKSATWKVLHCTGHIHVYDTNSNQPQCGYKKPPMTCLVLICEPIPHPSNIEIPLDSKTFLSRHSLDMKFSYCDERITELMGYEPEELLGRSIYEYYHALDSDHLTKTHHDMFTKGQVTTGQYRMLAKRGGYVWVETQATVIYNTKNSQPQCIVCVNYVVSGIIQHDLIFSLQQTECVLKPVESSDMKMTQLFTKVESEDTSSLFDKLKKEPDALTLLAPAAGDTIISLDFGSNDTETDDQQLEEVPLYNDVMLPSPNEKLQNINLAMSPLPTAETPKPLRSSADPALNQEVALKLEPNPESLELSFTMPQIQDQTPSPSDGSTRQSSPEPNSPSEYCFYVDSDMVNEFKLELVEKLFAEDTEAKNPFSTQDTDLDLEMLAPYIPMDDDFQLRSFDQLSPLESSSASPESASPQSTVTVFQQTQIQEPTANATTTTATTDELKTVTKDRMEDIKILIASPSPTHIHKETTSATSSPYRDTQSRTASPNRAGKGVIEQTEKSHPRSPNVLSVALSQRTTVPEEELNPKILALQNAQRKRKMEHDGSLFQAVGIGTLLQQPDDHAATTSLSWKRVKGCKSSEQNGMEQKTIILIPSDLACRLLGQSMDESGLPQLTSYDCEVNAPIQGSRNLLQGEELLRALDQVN
Human liver HepG2 cells are transiently transfected with multiple reporter transcription units (MRTUs) in 6-well plates using FuGene 6 reagent (Roche; 3 ml FuGene/1 mg DNA). The MRTU constructs are regulated by a cis-regulating element (promoter). […] A major difference between the CIS and TRANS system is that in CIS activities of endogenous TFs are measured, whereas the TRANS assay evaluates changes in activities of exogenous, chimeric NR-Gal4 proteins. […] At the end of 24 hour incubation, total RNA was isolated using TriZol reagent (Invitrogen). The isolated RNA is then reverse-transcribed using oligo(dT) primer and Mo-MLV reverse transcriptase (Invitrogen) with DNAse I (Ambion) treatment for 30 min. The one-tenth of the produced cDNA was amplified by PCR using Taq DNA polymerase (Invitrogen) and two reporter sequence-specific primers. The PCR products were fluorescently labeled by primer extension with 6-arboxyfluorescein (6-FAM) 5'-labeled reporter sequence-specific primer (2 min at 95 C, 20 s at 68 C and 10 min at 72 C) and these products were digested with 5U of HpaI (New England Biolabs) for 2h at 37 C. The fragments were purified using Qiaquick PCR columns (Qiagen), analyzed on an ABI 3130xL genetic analyzer (Applied Biosystems) with peak positions identified by using a set of X-rhodamine (ROX)-labeled MapMarker1000 molecular weight standards (BioVentures). The raw capillary electrophoresis data was processed using Attagraph software (Attagene).
On to `CN1C(=O)N(c2ccccc2Br)Cc2cnc(Nc3ccc4c(c3)OCC(CO)O4)nc21` (stereo not given), for which the AC50 is 9.59 µM (active).

For the compound `CCN(CC)C(=O)c1cc(S(=O)(=O)Cc2ccccc2)c(N2CCC(c3ccccc3)CC2)cc1N(CC)CCN(C)C`, the AC50 was 3.7 µM (active).

For the compound `O=C1c2ccccc2C(=O)N1CCc1noc(-c2ccc(CN3CCCCCC3)s2)n1`, the AC50 is 51.2 µM (active).

Take `NC(=O)c1nc(-c2cccc(-c3cc(F)ccc3OCC(F)(F)C(F)(F)F)c2)n[nH]1`: the AC50 is 2.7 µM (active).

On to `C[C@]12CC[C@@H]3c4ccc(O)cc4CC[C@H]3[C@@H]1CCC2=O`, for which the result was inactive.

With `OC12N=C(c3ccccc3)SC1Cc1cc(Cl)ccc12` (stereo not given), the compound was called inactive.

In the case of `CN(C)C(=O)C1(N2CCCCC2)CCN(CC[C@@]2(c3ccc(Cl)c(Cl)c3)CN(C(=O)c3ccccc3)CCO2)CC1`, the AC50 is 1.01 µM (active).

In the case of `CCOC(=O)O[C@H](C)OC(=O)c1ccc2c(c1)cc(C(=O)NC1CCN(C(C)C)CC1)n2Cc1cc(-c2ccc(Cl)s2)on1`, the AC50 is 20.9 µM (active).

As for `O=C1CCC(C2CCCCC2)CC1`, the AC50 was 0.821 µM (active) and the compound was called inactive.

`CC(C)(C)c1csc(-c2cc3cc(OCc4ccccc4CC(=O)O)ccc3o2)n1`: the compound was called inactive.

In the case of `CC(C)(O)c1ccc(CNC(=O)c2cccnc2Oc2ccc3nonc3c2)cc1`, the compound was classed as inactive.

With `CC(O)CC(C)(C)O` (stereo not given), the compound was classed as inactive.

Regarding `CCN(Cc1cccnc1)C(=O)c1cccc(Cl)c1[C@]1(C)C(=O)N(Cc2ccc(OC)cc2OC)c2ccc(Cl)cc21`, the call was inactive.

As for `c1ccc2n[nH]nc2c1`, the compound was called inactive.

Regarding `CN(C[C@@H](CC[N+]12CCC(C3CCCCC3)(CC1)CC2)c1ccc(Cl)c(Cl)c1)C(=O)c1cc(C(F)(F)F)cc(C(F)(F)F)c1`, the compound was called inactive.

Regarding `CC/C(=C(/CC)c1ccc(O)cc1)c1ccc(O)cc1`, the call was inactive.

For `CCCCCCCCCCCCO`, the compound was classed as inactive.

`CCCCCCCC[Si](OCC)(OCC)OCC`: the concentration at half-maximal activity (AC50) is 57.3 µM (active) and 26.4 µM (active); the compound was classed as inactive.

Regarding `O=C(O)Cn1c(=O)n(Cc2ccc(Br)cc2F)c(=O)c2ccc(Cl)cc21`, the call was inactive.

On to `CCCCCc1ccc(N)cc1`, for which the AC50 was 2.57 µM (active) and the compound was called inactive.

Consider `Cc1cc(F)ccc1-c1cc(N2CC[C@@H](O)[C@H]2CO)ncc1N(C)C(=O)C(C)(C)c1cc(C(F)(F)F)cc(C(F)(F)F)c1`, for which the outcome was inactive.

As to `NCc1cccc(C2CCN(C(=O)c3ccc(C#Cc4ccccc4F)o3)CC2)c1`, the call was inactive.

As for `c1ccc(C[n+]2cccc3ccccc32)cc1`, the result was inactive.

With `O=C(O)c1ccccc1-n1cc(C(=O)O)c(=O)c2cc(Nc3c(F)cc(F)cc3Cl)c(Cl)cc21`, the outcome was inactive.

With `CC(C)(c1cc(Br)c(O)c(Br)c1)c1cc(Br)c(O)c(Br)c1`, the AC50 was 47.1 µM (active) and the call was inactive.

As to `CC(C)(C)c1cc(/C=C2\SC(N)=NC2=O)cc(C(C)(C)C)c1O`, the compound was classed as inactive.

For `CC1=CC(=O)/C(=C(/C)O)C(=O)O1`, the compound was classed as inactive.

On to `Cc1oc2c(NC(=O)c3c(Cl)cccc3Cl)cccc2c1C(C)(C)O`, for which the AC50 was 37.8 µM (active).

On to `O=c1[nH]sc2ccccc12`, for which the AC50 is 8.86 µM (active).

`Cc1cc2c(cc1C(F)(F)F)N(C(=O)Nc1ccc(Oc3cccnc3C)nc1)CC2`: the compound was classed as inactive.

Consider `Cc1ccc2oc(CN(Cc3ccccc3)C(=O)Nc3c(F)cc(F)cc3F)c(-c3ccc(Cl)cc3)c2c1`, for which the compound was classed as inactive.

`O=CCCCC=O`: the call was inactive.

In the case of `CCCCCCCCCCCO`, the outcome was inactive.

`O=C(OCCCCCCOC(=O)c1ccccc1)c1ccccc1`: the outcome was inactive.

As for `O=C1O[C@H]([C@@H](O)CO)C(O)=C1O`, the result was inactive.

Take `COc1ccc2cc(S(=O)(=O)N[C@H](CC(=O)N[C@H](Cc3ccc(CN4[C@H](C)CCC[C@@H]4C)cc3)C(=O)N(C)C(C)C)c3ccc4c(c3)OCO4)ccc2c1`: the concentration at half-maximal activity (AC50) was 1.38 µM (active).

The record behind these values is PubChem BioAssay (EPA / NIEHS).
